A short description of experiment [1]: qHTS assay to identify aromatase inhibitors - cell viability counter screen (AID 743084).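 Note: cells stimulated with testosterone during compound exposure; nearly all actives have a fitted effect of over 55% in size.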 Note: potency is the fitted concentration of half-maximal effect. In general terms: Quantitative high-throughput screening tests each substance at several concentrations.
The nature of experiment [2]: qHTS assay to identify small molecule that activate the aryl hydrocarbon receptor (AhR) signaling pathway - cell viability counter screen (AID 743086).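 Note: HepG2 liver cells carrying the AhR DRE luciferase reporter; series mostly up to about 70 µM; nearly all actives have a fitted effect of over 45% in size.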 Put shortly:
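HepG2-AhR-luc (HG2L7.5c1) cells, 4000/well, treated 24 h at 37 C with compound; viability measured as CellTiter-Fluor fluorescence after 30 min in the same wells as the luciferase read.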

For experiment [3], the target named is Peroxisome proliferator-activated receptor gamma (Homo sapiens) (UniProt P37231). Briefly: qHTS assay to identify small molecule agonists of the peroxisome proliferator-activated receptor gamma (PPARg) signaling pathway (AID 743094; active = well fitted activation curve with a large enough effect in the signal ratio in the repeat runs, not every such curve was filed as active; the % refers to the signal ratio). The gist of the method:
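Agonist activity was taken from a beta-lactamase reporter (FRET substrate, 1 h at room temperature) in HEK293H cells carrying a PPARg UAS-bla construct. Compounds in DMSO were incubated 17 h at 37C after a 5 h cell pre-incubation.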

For experiment [4] the target is unchanged. The experiment can be described thus: qHTS assay to identify small molecule antagonists of the peroxisome proliferator-activated receptor gamma (PPARg) signaling pathway (AID 743191; calls by dose curve; note: series mostly up to about 63 µM; nearly all actives have a fitted effect of over 30% in size). The gist of the method:
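GeneBLAzer PPARg UAS-bla HEK293H cells, 5 h post-plating, exposed to compounds 17 h at 37C. LiveBLAzer B/G FRET substrate added for 1 h at room temperature; beta-lactamase reporter read by fluorescence intensity.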

Experiment [5] can be described thus: qHTS assay to identify small molecule antagonists of the peroxisome proliferator-activated receptor gamma (PPARg) signaling pathway - cell viability counter screen (AID 743194). Note: nearly all actives have a fitted effect of over 55% in size. Put shortly:
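Cytotoxicity counter screen in PPARg-bla HEK293H cells, same wells as reporter assay. Compounds plus 50 nM rosiglitazone (final) for 17 h at 37 C, then viability read by CellTiter-Glo luminescence.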

The nature of experiment [6]: qHTS assay for small molecule agonists of the antioxidant response element (ARE) signaling pathway - cell viability counter screen (AID 743203; calls by dose curve; note: nearly all actives have a fitted effect of over 55% in size). Put shortly:
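Viability counter screen: CellTiter-Glo luminescence, read after 30 min at room temperature, in ARE-bla HepG2 wells. Compound exposure lasted 16 h at 37C/5% CO2, following a 5 h pre-incubation of the cells after plating.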

Experiment [7] in a line: qHTS assay for small molecule activators of the heat shock response signaling pathway - cell viability counter screen (AID 743209). Note: nearly all actives have a fitted effect of over 50% in size. The gist of the method:
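Cytotoxicity counter screen run in the same wells as the heat-shock bla reporter assay: HeLa HSE-bla cells, 5 h compound exposure at 37 C, viability read by CellTiter-Glo luminescence.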

Experiment [8] in a line: qHTS assay to identify small molecule agonists of the peroxisome proliferator-activated receptor delta (PPARd) signaling pathway - cell viability counter screen (AID 743211). Note: nearly all actives have a fitted effect of over 55% in size. The gist of the method: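 Luminescent ATP viability assay (CellTiter-Glo, 30 min RT) in UAS-bla HEK293H cells carrying the PPAR delta reporter construct, 3000 cells/well, after a 17 h compound treatment at 37 C.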

The target in experiment [9] is Peroxisome proliferator-activated receptor delta (Homo sapiens) (UniProt Q03181). Briefly: qHTS assay to identify small molecule agonists of the peroxisome proliferator-activated receptor delta (PPARd) signaling pathway (AID 743212; calls by dose curve). The gist of the method: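 Tox21 library screened in GeneBLAzer PPARd UAS-bla HEK293H cells. After compound treatment at 37 C, a FRET-based beta-lactamase substrate was applied for 2 h and fluorescence recorded.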
Chain of Peroxisome proliferator-activated receptor delta (Homo sapiens) (Q03181 whole entry, looked up): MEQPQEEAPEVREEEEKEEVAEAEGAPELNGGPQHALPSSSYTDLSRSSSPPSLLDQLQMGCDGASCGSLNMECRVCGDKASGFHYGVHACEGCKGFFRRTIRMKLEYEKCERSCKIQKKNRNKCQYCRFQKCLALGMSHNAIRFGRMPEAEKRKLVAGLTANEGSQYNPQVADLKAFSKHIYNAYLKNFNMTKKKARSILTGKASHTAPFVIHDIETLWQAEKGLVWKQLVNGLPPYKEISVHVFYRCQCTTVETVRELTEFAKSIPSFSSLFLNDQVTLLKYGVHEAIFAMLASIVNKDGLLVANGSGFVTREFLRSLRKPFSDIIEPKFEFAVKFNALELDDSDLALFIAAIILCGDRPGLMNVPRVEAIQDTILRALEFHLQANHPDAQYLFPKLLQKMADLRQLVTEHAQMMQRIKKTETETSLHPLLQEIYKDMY

Experiment [10] in a line: qHTS assay to identify small molecule antagonists of the peroxisome proliferator-activated receptor delta (PPARd) signaling pathway - cell viability counter screen (AID 743213). Note: nearly all actives have a fitted effect of over 50% in size. Put shortly:
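In this counter screen, HEK293H cells carrying a UAS-beta-lactamase reporter are co-treated with test compounds and 300 nM L165041 (final) for 17 h at 37 C; cell viability is quantified by CellTiter-Glo luminescence.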

The target in experiment [11] is Peroxisome proliferator-activated receptor delta (Homo sapiens) (UniProt Q03181). The experiment can be described thus: qHTS assay to identify small molecule antagonists of the peroxisome proliferator-activated receptor delta (PPARd) signaling pathway (AID 743215; active = well fitted inhibition curve with a large enough effect in the signal ratio in the repeat runs, not every such curve was filed as active; the % refers to the signal ratio;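 note: cells stimulated with agonist L165041 at 300 nM final during compound exposure; series mostly up to about 62 µM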). The gist of the method:
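Agonist L165041 (300 nM final) added with compound to PPARd-bla HEK293H UAS-bla reporter cells; 17 h incubation at 37 C. Read-out: LiveBLAzer FRET substrate, 2 h at room temperature, fluorescence intensity.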

A short description of experiment [12]: qHTS assay to identify small molecule agonists of the farnesoid-X-receptor (FXR) signaling pathway - cell viability counter screen (AID 743218). Note: nearly all actives have a fitted effect of over 45% in size. The gist of the method: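 Viability counter screen in the same wells: CellTiter-Glo luminescence, 30 min room-temperature incubation, measured after the beta-lactamase read. Cells were GeneBLAzer FXR-UAS-bla HEK 293T, compound-treated 16 h at 37C.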

Experiment [13] can be described thus: qHTS assay to identify small molecule antagonists of the farnesoid-X-receptor (FXR) signaling pathway - cell viability counter screen (AID 743221; active = well fitted cell-killing curve with a large enough effect in the repeat runs, not every such curve was filed as active; note: nearly all actives have a fitted effect of over 50% in size). The gist of the method:
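In GeneBLAzer FXR-UAS-bla HEK 293T cells stimulated with 50 uM chenodeoxycholic acid (final), compounds acted for 16 h at 37 C. Viability was assessed afterwards by CellTiter-Glo luminescence.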

In experiment [14] the target is Vitamin D3 receptor (Homo sapiens) (UniProt P11473). The experiment can be described thus: qHTS assay to identify small molecule agonists of the vitamin D receptor (VDR) signaling pathway (AID 743222; calls by dose curve). Put shortly:
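Agonist mode, beta-lactamase reporter: fluorescence from LiveBLAzer B/G FRET substrate (2 h, room temperature) read after 16 h compound treatment at 37 C of VDR-bla cells, which were pre-incubated 4 h after seeding.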

Experiment [15] deals with Aryl hydrocarbon receptor (Homo sapiens) (UniProt P35869). Briefly: qHTS assay to identify small molecule that activate the aryl hydrocarbon receptor (AhR) signaling pathway (AID 743085).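 For activation: HG2L7.5c1 human HepG2 liver cells with stably integrated DRE-driven firefly reporter; series mostly up to about 70 µM.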 Note: nearly all actives have a fitted effect of over 15% in size. Note: potency is the fitted concentration of half-maximal effect. The gist of the method:
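24 h compound exposure, 37C, HepG2-derived HG2L7.5c1 cells with DRE-responsive luciferase. Readouts: fluorescence viability, then luminescence at room temperature after 30 min.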

A short description of experiment [16]: qHTS assay for small molecule agonists of the antioxidant response element (ARE) signaling pathway (AID 743202; active = well fitted activation curve with a large enough effect in the signal ratio in the repeat runs, not every such curve was filed as active; the % refers to the signal ratio). The gist of the method:
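HepG2 ARE-bla cells; 16 h treatment at 37 C; FRET-based beta-lactamase fluorescence read after 2 h substrate incubation at room temperature.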

Experiment [17] is described as follows: qHTS assay for small molecule activators of the heat shock response signaling pathway (AID 743210; active = well fitted activation curve with a large enough effect in the signal ratio in the repeat runs, with a control signal flat, not every such curve was filed as active; the % refers to the signal ratio;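 note: HeLa cells with beta-lactamase reporter driven by heat shock elements; series mostly up to about 63 µM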). Put shortly:
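Following overnight attachment, HSE-bla HeLa cells received test compounds for 5 h at 37 C; beta-lactamase activity was then detected via FRET substrate fluorescence.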

Experiment [18] has as its target Vitamin D3 receptor (Homo sapiens) (UniProt P11473). The experiment can be described thus: qHTS assay to identify small molecule antagonists of the vitamin D receptor (VDR) signaling pathway (AID 743223; active = well fitted inhibition curve with a large enough effect in the signal ratio in the repeat runs, not every such curve was filed as active; the % refers to the signal ratio). The gist of the method:
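Agonist 1alpha,25-dihydroxyvitamin D3 (3 nM in well) was added with each compound to VDR-bla cells preincubated 4 h. Cells stood 16 h at 37C, then FRET substrate 2 h at room temperature; fluorescence intensity recorded.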

Experiment [19] concerns the target Bile acid receptor (Homo sapiens) (UniProt Q96RI1). The experiment can be described thus: qHTS assay to identify small molecule antagonists of the farnesoid-X-receptor (FXR) signaling pathway (AID 743217; active = well fitted inhibition curve with a large enough effect in the signal ratio in the repeat runs, not every such curve was filed as active; the % refers to the signal ratio). The gist of the method:
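Antagonist mode: chenodeoxycholic acid at 50 uM final stimulates a UAS-driven beta-lactamase reporter in HEK 293T FXR-bla cells during 16 h, 37C compound exposure. Read-out is FRET substrate fluorescence after 2 h at room temperature.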

For experiment [20] the target is unchanged. The experiment can be described thus: qHTS assay to identify small molecule agonists of the farnesoid-X-receptor (FXR) signaling pathway (AID 743220; active = well fitted activation curve with a large enough effect in the signal ratio in the repeat runs, not every such curve was filed as active; the % refers to the signal ratio). The gist of the method: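 FXR-UAS-bla HEK 293T cells carrying a UAS-driven beta-lactamase reporter were plated for 5 h at 37C/5% CO2, then exposed to DMSO-dissolved Tox21 10K compounds for 16 h at 37C. A LiveBLAzer B/G FRET substrate was loaded for 2 h at room temperature before fluorescence reading.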

Inconclusive results are not listed. Calls of active or inactive are those of the source. Unless noted, calls come from the whole dose curve; as a rule, active = well fitted curve in the direction sought with a large enough effect in the repeat runs; inconclusive = weak or mixed curves; inactive = no such curve, though single readings can be large; an effect the other way counts as inactive or inconclusive.

Chain of Aryl hydrocarbon receptor (Homo sapiens) (P35869 whole entry, looked up): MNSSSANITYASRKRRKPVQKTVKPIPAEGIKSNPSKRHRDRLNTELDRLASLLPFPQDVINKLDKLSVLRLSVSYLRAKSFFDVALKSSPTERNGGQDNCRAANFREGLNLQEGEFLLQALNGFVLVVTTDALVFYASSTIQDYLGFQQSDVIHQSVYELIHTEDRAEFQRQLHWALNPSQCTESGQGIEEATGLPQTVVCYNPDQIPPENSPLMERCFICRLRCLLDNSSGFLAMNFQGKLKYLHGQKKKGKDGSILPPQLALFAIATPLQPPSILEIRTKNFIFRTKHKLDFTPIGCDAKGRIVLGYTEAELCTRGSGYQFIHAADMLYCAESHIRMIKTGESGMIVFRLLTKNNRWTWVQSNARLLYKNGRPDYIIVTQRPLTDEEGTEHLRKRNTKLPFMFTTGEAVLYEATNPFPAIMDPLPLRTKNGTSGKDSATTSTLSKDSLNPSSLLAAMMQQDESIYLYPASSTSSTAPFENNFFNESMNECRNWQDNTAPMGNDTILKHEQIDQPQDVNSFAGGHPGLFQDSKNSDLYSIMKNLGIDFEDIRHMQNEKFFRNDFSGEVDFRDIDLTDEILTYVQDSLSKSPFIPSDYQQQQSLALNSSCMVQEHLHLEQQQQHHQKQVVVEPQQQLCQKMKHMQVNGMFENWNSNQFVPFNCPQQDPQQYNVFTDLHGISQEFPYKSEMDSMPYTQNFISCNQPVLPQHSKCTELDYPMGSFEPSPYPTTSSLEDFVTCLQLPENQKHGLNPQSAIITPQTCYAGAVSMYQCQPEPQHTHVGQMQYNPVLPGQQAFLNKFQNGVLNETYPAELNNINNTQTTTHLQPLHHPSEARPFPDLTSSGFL
Chain of Peroxisome proliferator-activated receptor gamma (Homo sapiens) (P37231 whole entry, looked up): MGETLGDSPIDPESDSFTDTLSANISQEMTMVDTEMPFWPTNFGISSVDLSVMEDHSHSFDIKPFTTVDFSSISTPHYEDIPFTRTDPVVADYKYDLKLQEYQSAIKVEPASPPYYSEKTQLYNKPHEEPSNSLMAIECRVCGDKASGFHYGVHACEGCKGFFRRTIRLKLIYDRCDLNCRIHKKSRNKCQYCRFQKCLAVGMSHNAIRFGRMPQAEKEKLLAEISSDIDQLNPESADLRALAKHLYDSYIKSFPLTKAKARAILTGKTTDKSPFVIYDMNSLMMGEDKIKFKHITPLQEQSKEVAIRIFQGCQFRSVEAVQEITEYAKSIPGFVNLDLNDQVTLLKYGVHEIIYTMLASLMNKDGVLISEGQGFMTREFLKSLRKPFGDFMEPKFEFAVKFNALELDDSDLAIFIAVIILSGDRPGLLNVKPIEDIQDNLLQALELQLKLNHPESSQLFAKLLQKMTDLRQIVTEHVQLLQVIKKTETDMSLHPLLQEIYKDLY
Chain of Vitamin D3 receptor (Homo sapiens) (P11473 whole entry, looked up): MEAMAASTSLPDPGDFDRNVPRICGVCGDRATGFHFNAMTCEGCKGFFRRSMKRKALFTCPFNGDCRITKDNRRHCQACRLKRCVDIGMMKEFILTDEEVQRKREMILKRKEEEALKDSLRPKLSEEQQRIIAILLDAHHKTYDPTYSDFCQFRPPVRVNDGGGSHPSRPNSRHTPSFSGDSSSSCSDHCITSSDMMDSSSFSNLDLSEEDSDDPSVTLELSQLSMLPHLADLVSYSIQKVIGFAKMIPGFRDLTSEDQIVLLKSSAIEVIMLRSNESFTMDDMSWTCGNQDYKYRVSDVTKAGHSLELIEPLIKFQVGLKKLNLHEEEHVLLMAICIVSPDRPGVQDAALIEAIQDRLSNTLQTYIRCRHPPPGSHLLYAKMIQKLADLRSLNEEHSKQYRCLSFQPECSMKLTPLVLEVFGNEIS
Chain of Bile acid receptor (Homo sapiens) (Q96RI1 whole entry, looked up): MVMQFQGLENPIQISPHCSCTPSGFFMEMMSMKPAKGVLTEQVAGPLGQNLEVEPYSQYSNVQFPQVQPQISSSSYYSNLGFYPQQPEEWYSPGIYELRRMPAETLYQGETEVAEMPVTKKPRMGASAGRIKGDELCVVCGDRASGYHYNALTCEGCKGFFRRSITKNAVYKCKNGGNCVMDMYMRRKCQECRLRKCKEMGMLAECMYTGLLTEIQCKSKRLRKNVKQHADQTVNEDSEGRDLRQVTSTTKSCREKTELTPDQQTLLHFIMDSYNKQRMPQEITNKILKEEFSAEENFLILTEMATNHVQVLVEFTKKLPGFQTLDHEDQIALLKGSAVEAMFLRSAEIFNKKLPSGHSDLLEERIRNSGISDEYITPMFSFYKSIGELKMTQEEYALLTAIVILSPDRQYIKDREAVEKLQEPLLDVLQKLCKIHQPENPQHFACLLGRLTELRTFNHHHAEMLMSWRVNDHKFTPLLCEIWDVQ

In the case of `CC(=O)OC/C=C(\C)CC/C=C(\C)CCC=C(C)C`, the Potency entry in [1], in experiment [2], in experiment [4], in experiment [6], in experiment [8] and in [10] was “inactive” in each case. Besides, the Potency result in experiment [11], in [12] and in [13] was “inactive” in each case. Besides, the outcome in [3], in experiment [5], in experiment [7], in experiment [9] and in experiment [14] was inactive.

Turning to `CC(=O)Nc1c(I)cc(I)c(C(=O)O)c1I`, the Potency result in experiment [1], in experiment [15], in experiment [2], in experiment [16], in experiment [8] and in experiment [10] was “inactive” in each case. Further, the Potency result in experiment [11], in experiment [12] and in experiment [13] was “inactive” each time. For the same molecule, the molecule was called inactive in experiment [5], in [7], in [17], in [9], in experiment [14] and in [18].

`CCN1CCC[C@H]1CNC(=O)c1c(O)c(Cl)cc(Cl)c1OC`: the Potency result in [1], in experiment [15], in [2], in [16], in experiment [6] and in experiment [8] was “inactive” each time. Moreover, the Potency entry in experiment [12] and in experiment [13] was “inactive” throughout. The result in experiment [5], in experiment [7] and in experiment [9] was inactive.

On to `COC(=O)[C@@H](N)Cc1ccc(O)c(O)c1`, for which the Potency in [1] and in experiment [15] was 26.6 µM (active) in each case. The call in experiment [3], in experiment [5], in experiment [7] and in experiment [17] was inactive. The Potency result in experiment [6], in experiment [8], in [10], in experiment [12] and in [13] was “inactive” each time.

Consider `CCCCOCCOCCOCCCC`, for which the Potency entry in experiment [1], in experiment [15], in [2], in experiment [6], in [8] and in experiment [10] was “inactive” throughout. In addition, the Potency entry in experiment [11], in experiment [12] and in [13] was “inactive” throughout. Also, the molecule was classed as inactive in [5], in experiment [7], in experiment [9], in experiment [19] and in experiment [20].

For `NC(=O)Nc1ccccc1`, the Potency result in experiment [1], in experiment [15], in experiment [2], in experiment [16], in [6] and in [8] was “inactive” throughout. In addition, the Potency entry in experiment [10], in [12] and in experiment [13] was “inactive” throughout. Also, the result in experiment [7], in experiment [17], in experiment [9] and in experiment [14] was inactive.

With `N#Cc1ccc(C2CCCc3cncn32)cc1` (stereo unspecified), the Potency entry in experiment [1], in experiment [15], in experiment [2], in experiment [6], in experiment [8] and in experiment [10] was “inactive” in each case. Also, the Potency entry in experiment [12] and in [13] was “inactive” throughout. Also, the molecule was classed as inactive in experiment [5], in [7], in [17], in experiment [9], in experiment [14] and in experiment [18].

On to `N=C(N)c1ccc2cc(OC(=O)c3ccc(N=C(N)N)cc3)ccc2c1`, for which the Potency result in experiment [1], in [15], in [2], in experiment [6], in experiment [8] and in experiment [10] was “inactive” throughout. Moreover, the Potency entry in experiment [11], in [12] and in experiment [13] was “inactive” throughout. The outcome in [5], in [7], in [9], in experiment [19], in [20] and in [14] was inactive. The molecule was called inactive in experiment [18].

`N=C(N)c1ccc(OCCCOc2ccc(C(=N)N)cc2)cc1`: the Potency result in experiment [1], in [15], in experiment [4], in experiment [6], in experiment [8] and in experiment [10] was “inactive” in each case. Moreover, the Potency result in experiment [11], in [12] and in experiment [13] was “inactive” in each case. For the same molecule, the call in experiment [3], in [5], in [7], in [17], in experiment [14] and in [18] was inactive.

On to `Cc1ccc(Cl)cc1Cl`, for which the Potency entry in experiment [1], in experiment [15], in experiment [2], in experiment [16], in experiment [6] and in [8] was “inactive” in each case. Moreover, the Potency result in experiment [10], in experiment [12] and in experiment [13] was “inactive” each time. Further, the outcome in experiment [5], in experiment [7], in experiment [14] and in experiment [18] was inactive.

These data come from PubChem BioAssay (Tox21).
